Assay results from article PMC7862700, “An all-to-all approach to the identification of sequence-specific readers for epigenetic DNA modifications on cytosine”.

Legend:
Test in all cases: DAPPL (digital affinity profiling via proximity ligation, sequencing); 10 mM Tris-HCl pH 7.5, 50 mM NaCl, 1 mM DTT, 4% glycerol, room temperature, 30 min; GST-TFs on glutathione beads, 16-mer random dsDNA library, 0.1% formaldehyde crosslink after washing; high values mean tight binding
[1] = molecular target: T1, FLI1 (Homo sapiens, UniProt Q01543 1-452); conditions: protein: recombinant; tags: N-terminal GST; dsDNA, one strand shown
T1 sequence: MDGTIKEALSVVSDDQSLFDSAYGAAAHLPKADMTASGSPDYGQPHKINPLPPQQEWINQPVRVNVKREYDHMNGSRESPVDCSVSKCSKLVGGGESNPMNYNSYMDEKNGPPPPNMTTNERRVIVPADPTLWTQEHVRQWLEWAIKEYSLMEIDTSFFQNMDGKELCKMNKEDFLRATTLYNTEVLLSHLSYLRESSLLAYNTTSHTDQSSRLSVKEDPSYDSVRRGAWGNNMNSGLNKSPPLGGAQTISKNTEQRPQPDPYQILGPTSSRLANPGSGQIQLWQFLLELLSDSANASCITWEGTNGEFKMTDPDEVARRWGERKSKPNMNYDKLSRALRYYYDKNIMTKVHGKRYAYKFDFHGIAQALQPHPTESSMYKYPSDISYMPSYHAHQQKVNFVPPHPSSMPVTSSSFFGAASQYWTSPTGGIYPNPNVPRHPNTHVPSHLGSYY
Outline: (§1)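 The binding signal reported is, for every hexamer, its read frequency for a factor over its read frequency for the tag-only sample. Reads came from pools of yeast-expressed, GST-fused human transcription factors on glutathione beads, barcoded with DNA and mixed with that sample, which were incubated with 200 nmole of a random double-stranded 16-mer DNA library in Tris/NaCl/DTT/glycerol buffer at room temperature for 30 min. After washing, the pools were crosslinked with 0.1% formaldehyde, proximity-ligated with BsaI/T4 ligase for 1 h at 37 °C, PCR-amplified and sequenced on an Illumina NextSeq500.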

[2] = molecular target: T2, ELK1 (Homo sapiens, UniProt P19419 1-428); conditions: protein: recombinant; tags: N-terminal GST; dsDNA, one strand shown
T2 sequence: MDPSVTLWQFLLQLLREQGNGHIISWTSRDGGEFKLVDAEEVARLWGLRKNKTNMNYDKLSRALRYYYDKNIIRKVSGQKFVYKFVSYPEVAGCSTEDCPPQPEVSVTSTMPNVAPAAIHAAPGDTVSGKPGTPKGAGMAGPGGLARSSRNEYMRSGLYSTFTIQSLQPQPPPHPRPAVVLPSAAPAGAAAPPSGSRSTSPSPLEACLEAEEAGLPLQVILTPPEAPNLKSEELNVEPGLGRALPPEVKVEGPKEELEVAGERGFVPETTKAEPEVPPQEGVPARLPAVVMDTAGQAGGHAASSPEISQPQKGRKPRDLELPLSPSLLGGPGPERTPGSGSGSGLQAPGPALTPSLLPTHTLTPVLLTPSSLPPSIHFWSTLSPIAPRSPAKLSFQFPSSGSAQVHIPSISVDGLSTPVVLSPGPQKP
Outline: as §1

[3] = molecular target: T3, GABPA (Homo sapiens, UniProt Q06546 1-454); conditions: protein: recombinant; tags: N-terminal GST; dsDNA, one strand shown
T3 sequence: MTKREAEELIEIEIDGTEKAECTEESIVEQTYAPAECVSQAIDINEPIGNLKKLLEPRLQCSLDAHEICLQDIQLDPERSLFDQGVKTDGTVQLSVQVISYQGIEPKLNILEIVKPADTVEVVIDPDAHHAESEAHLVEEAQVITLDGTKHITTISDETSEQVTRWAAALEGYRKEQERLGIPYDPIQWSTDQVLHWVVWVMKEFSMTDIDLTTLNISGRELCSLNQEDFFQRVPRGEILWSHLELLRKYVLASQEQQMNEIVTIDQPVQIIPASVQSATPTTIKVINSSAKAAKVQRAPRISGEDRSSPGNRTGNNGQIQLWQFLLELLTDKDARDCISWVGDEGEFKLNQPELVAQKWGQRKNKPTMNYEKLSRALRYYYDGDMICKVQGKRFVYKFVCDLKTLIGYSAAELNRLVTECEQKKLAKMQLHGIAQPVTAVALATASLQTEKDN
Outline: as §1

[4] = molecular target: T4, ERG (Homo sapiens, UniProt P11308 1-479); conditions: protein: recombinant; tags: N-terminal GST; dsDNA, one strand shown
T4 sequence: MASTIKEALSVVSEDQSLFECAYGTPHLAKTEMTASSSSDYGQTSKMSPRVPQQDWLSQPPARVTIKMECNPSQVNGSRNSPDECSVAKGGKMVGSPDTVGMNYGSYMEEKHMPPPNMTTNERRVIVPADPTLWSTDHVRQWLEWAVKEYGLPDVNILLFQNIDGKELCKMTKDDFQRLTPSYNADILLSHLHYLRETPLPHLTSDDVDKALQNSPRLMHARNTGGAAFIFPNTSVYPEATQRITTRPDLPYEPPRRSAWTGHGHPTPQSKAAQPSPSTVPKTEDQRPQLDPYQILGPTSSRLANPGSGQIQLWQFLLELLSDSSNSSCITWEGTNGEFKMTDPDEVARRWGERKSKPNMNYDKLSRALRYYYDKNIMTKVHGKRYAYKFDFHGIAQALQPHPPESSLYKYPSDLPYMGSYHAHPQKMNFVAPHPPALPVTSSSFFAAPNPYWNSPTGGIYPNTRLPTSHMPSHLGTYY
Outline: as §1

[5] = molecular target: ELF1 (Homo sapiens, UniProt P32519 1-619); conditions: protein: recombinant; tags: N-terminal GST; dsDNA, one strand shown
Outline: as §1

[6] = molecular target: T5, EHF (Homo sapiens, UniProt Q9NZC4 1-300); conditions: protein: recombinant; tags: N-terminal GST; dsDNA, one strand shown
T5 sequence: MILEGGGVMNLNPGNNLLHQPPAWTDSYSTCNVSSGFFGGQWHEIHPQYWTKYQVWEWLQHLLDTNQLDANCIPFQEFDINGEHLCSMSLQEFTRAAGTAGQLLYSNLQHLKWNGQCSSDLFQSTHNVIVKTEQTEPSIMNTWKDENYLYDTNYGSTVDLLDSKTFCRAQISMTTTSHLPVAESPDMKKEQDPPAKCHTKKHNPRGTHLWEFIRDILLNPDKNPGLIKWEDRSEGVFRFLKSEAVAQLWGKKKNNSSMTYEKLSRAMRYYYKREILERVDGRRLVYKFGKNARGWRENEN
Outline: as §1

[7] = molecular target: SPI1 (Homo sapiens, UniProt P17947 1-270); conditions: protein: recombinant; tags: N-terminal GST; dsDNA, one strand shown
Outline: as §1

[8] = molecular target: SPIB (Homo sapiens, UniProt Q01892 1-262); conditions: protein: recombinant; tags: N-terminal GST; dsDNA, one strand shown
Outline: as §1

[9] = molecular target: T6, ELK3 (Homo sapiens, UniProt P41970 1-407); conditions: protein: recombinant; tags: N-terminal GST; dsDNA, one strand shown
T6 sequence: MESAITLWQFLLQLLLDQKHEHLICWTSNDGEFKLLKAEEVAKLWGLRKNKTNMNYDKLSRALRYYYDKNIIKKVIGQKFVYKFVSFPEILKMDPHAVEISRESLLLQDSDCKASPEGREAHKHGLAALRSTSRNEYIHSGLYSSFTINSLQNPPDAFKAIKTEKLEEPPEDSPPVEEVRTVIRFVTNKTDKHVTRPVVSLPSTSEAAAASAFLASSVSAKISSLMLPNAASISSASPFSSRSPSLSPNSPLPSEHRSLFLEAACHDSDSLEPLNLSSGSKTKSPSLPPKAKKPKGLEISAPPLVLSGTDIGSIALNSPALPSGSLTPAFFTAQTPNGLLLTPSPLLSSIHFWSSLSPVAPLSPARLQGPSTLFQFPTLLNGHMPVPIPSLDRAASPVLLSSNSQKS
Outline: as §1

[10] = molecular target: T7, FEV (Homo sapiens, UniProt Q99581 1-238); conditions: protein: recombinant; tags: N-terminal GST; dsDNA, one strand shown
T7 sequence: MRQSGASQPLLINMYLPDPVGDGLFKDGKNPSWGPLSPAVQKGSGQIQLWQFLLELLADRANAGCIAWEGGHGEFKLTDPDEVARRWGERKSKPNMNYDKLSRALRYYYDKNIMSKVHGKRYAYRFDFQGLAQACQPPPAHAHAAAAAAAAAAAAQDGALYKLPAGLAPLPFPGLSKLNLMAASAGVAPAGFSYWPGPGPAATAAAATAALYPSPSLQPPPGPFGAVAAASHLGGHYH
Outline: as §1

[11] = molecular target: ETV5 (Homo sapiens, UniProt P41161 1-510); conditions: protein: recombinant; tags: N-terminal GST; dsDNA, one strand shown
Outline: as §1

[12] = molecular target: HSF1 (Homo sapiens, UniProt Q00613 1-529); conditions: protein: recombinant; tags: N-terminal GST; chain copies: 3; dsDNA, one strand shown
Outline: as §1

[13] = molecular target: ELF4 (Homo sapiens, UniProt Q99607 1-663); conditions: protein: recombinant; tags: N-terminal GST; dsDNA, one strand shown
Outline: as §1

[14] = molecular target: T8, ELK4 (Homo sapiens, UniProt P28324-2 1-405); conditions: protein: recombinant; tags: N-terminal GST; dsDNA, one strand shown
T8 sequence: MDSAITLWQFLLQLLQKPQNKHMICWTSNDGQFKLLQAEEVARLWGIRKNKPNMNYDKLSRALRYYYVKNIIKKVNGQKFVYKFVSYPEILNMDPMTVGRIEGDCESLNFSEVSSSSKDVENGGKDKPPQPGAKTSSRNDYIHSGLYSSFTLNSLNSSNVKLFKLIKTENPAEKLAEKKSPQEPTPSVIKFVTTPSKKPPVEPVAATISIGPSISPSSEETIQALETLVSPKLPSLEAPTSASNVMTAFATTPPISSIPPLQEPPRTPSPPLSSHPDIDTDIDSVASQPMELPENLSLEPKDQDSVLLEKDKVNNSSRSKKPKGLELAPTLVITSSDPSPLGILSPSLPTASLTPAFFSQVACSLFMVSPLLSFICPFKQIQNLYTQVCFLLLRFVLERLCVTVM
Outline: as §1

[15] = molecular target: T9, ETV2 (Homo sapiens, UniProt O00321 1-342); conditions: protein: recombinant; tags: N-terminal GST; dsDNA, one strand shown
T9 sequence: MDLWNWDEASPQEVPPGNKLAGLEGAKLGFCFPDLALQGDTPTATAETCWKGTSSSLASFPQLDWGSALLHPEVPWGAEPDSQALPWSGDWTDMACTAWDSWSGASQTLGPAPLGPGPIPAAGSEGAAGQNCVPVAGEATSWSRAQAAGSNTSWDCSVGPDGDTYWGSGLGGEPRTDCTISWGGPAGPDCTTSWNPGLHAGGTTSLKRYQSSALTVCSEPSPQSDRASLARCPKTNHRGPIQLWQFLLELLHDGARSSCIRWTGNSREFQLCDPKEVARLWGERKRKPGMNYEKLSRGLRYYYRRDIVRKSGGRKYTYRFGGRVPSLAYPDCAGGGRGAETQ
Outline: as §1

[16] = molecular target: T10, ELF3 (Homo sapiens, UniProt P78545 1-371); conditions: protein: recombinant; tags: N-terminal GST; dsDNA, one strand shown
T10 sequence: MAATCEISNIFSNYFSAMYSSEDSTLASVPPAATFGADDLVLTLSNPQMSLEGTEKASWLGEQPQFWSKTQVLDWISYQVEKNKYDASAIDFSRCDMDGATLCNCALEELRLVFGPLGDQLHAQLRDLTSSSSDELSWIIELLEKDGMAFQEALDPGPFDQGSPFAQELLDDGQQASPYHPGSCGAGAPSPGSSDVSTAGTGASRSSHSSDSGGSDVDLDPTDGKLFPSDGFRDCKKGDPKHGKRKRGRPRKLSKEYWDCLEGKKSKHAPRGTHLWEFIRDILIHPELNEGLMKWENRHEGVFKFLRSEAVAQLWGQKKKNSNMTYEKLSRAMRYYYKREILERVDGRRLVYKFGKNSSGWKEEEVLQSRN
Outline: as §1

[17] = molecular target: CRX (Homo sapiens, UniProt O43186 1-299); conditions: protein: recombinant; tags: N-terminal GST; dsDNA, one strand shown
Outline: as §1

[18] = molecular target: ETV1 (Homo sapiens, UniProt P50549 1-477); conditions: protein: recombinant; tags: N-terminal GST; dsDNA, one strand shown
Outline: as §1

ELF4, sequence (Q99607 whole entry): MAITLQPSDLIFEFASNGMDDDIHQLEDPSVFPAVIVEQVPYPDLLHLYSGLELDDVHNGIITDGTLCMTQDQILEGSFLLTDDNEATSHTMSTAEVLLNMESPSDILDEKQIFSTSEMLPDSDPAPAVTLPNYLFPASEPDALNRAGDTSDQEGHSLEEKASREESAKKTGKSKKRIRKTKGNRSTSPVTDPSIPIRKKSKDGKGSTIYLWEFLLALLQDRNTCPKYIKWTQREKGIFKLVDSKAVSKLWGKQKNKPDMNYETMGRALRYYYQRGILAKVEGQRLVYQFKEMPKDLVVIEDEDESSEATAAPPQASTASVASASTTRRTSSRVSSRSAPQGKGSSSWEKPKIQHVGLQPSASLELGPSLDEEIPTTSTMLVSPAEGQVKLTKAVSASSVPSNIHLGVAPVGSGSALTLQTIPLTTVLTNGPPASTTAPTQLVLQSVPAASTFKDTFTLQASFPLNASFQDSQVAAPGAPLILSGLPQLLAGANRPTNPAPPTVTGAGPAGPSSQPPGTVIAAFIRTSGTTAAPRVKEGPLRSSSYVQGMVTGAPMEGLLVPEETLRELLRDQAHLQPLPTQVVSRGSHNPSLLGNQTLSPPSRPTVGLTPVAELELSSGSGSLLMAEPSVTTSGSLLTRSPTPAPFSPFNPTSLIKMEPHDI
SPIB, sequence (Q01892 whole entry): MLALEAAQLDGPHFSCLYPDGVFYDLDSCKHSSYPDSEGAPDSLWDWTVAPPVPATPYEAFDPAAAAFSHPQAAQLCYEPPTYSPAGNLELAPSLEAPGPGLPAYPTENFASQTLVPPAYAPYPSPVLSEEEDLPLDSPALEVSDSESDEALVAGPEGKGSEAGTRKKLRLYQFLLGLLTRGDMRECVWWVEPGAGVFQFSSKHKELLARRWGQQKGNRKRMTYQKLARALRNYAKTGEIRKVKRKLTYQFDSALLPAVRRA
ETV1, sequence (P50549 whole entry): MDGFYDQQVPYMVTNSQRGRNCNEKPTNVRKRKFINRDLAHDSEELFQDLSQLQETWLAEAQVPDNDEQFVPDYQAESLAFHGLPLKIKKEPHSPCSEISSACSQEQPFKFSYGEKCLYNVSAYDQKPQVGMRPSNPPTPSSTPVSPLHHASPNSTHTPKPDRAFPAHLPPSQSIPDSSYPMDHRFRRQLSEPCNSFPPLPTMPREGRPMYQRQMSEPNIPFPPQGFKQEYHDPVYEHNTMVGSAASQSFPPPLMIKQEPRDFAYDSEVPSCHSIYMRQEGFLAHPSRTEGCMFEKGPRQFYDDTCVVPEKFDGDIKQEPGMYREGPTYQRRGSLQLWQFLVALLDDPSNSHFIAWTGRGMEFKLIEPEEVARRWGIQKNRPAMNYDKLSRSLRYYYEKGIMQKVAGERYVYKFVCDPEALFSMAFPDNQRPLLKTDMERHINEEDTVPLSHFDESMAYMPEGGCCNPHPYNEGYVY
ELF1, sequence (P32519 whole entry): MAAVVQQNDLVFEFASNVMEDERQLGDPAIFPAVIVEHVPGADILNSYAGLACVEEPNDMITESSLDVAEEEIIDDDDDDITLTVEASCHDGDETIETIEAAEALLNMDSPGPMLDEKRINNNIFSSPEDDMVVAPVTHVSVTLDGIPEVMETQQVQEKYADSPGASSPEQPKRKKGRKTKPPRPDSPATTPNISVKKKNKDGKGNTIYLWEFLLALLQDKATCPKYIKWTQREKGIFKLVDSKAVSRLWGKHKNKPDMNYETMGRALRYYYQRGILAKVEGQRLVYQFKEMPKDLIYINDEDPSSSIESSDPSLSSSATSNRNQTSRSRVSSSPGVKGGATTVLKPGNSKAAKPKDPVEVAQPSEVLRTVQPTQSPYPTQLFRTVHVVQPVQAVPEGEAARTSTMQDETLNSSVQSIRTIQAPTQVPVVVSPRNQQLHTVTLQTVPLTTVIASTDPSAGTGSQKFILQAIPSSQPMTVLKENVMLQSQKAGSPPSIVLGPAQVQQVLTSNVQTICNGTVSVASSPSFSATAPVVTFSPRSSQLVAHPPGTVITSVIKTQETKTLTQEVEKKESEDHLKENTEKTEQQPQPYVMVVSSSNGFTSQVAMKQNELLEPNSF
HSF1, sequence (Q00613 whole entry): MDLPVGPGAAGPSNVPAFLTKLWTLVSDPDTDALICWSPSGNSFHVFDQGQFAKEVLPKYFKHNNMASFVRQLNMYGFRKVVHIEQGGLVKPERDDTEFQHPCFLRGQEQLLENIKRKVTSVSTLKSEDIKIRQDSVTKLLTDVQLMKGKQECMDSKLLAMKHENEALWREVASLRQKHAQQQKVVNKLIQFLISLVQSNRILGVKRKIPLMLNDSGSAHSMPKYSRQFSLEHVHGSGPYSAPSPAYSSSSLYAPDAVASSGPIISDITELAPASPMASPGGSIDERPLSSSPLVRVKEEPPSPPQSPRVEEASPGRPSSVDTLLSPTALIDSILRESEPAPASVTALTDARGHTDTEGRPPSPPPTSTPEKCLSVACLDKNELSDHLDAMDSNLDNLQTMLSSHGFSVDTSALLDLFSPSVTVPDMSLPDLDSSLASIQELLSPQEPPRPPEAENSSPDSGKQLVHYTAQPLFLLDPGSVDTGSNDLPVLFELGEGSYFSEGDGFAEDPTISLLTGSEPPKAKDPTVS
CRX, sequence (O43186 whole entry): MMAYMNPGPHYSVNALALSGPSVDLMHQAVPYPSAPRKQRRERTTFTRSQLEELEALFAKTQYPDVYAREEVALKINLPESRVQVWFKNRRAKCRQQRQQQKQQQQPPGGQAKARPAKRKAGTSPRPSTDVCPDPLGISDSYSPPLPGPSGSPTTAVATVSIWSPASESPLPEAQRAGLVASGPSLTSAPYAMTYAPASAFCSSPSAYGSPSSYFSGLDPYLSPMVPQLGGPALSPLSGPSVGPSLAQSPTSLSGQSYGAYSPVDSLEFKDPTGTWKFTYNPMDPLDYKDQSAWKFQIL
ETV5, sequence (P41161 whole entry): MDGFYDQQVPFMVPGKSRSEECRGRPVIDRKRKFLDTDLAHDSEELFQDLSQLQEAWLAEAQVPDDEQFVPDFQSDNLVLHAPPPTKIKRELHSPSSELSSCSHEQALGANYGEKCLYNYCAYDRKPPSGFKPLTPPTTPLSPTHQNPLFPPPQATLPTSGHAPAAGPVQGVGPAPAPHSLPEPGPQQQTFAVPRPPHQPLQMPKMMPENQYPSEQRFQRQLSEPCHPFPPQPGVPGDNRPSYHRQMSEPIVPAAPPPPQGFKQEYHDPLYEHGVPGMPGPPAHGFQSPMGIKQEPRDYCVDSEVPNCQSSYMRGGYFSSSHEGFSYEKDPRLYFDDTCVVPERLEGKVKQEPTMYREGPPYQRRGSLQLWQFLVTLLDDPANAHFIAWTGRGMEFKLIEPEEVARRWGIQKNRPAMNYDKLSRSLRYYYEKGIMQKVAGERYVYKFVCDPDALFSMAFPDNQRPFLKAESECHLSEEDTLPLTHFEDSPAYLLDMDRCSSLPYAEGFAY

With TGACTA the binding signal [1] was 1.14 fold enrichment (6-mer frequency, TF over GST control), the binding signal [2] was 1.08 fold enrichment (6-mer frequency, TF over GST control) and the binding signal [3] was 1.08 fold enrichment (6-mer frequency, TF over GST control). For the same sequence, the binding signal [4] was 1.03 fold enrichment (6-mer frequency, TF over GST control), the binding signal [5] was 1.09 fold enrichment (6-mer frequency, TF over GST control) and the binding signal [6] was 1.11 fold enrichment (6-mer frequency, TF over GST control). For the same sequence, the binding signal [7] was 1.14 fold enrichment (6-mer frequency, TF over GST control), the binding signal [8] was 1.17 fold enrichment (6-mer frequency, TF over GST control) and the binding signal [9] was 1.14 fold enrichment (6-mer frequency, TF over GST control). For the same sequence, the binding signal [10] was 1.01 fold enrichment (6-mer frequency, TF over GST control), the binding signal [11] was 1.04 fold enrichment (6-mer frequency, TF over GST control) and the binding signal [12] was 1.04 fold enrichment (6-mer frequency, TF over GST control). The binding signal [13] was 1.09 fold enrichment (6-mer frequency, TF over GST control), the binding signal [14] was 1.06 fold enrichment (6-mer frequency, TF over GST control) and the binding signal [15] was 1.17 fold enrichment (6-mer frequency, TF over GST control). The binding signal [16] was 1.08 fold enrichment (6-mer frequency, TF over GST control), the binding signal [17] was 1.17 fold enrichment (6-mer frequency, TF over GST control) and the binding signal [18] was 1.15 fold enrichment (6-mer frequency, TF over GST control).
